The values below come from paper PMC8384837, “Expanding the binding specificity for RNA recognition by a PUF domain”.

Residue numbers refer to the chain shown, from its start.

Test in all cases: yeast three-hybrid, YBZ-1, SC-Leu-His + 0.5 mM 3-AT, 4 days
Common to all, as to conditions: tags: N-Gal4 AD-HA kept; label: inside an RPR1-promoter hybrid RNA with tandem MS2 sites; ssRNA

One experiment has as its target T1, PUM1 PUF domain R6-MYV (Homo sapiens, UniProt Q14671 828-1176, N1043M;Q1047V).
T1 sequence: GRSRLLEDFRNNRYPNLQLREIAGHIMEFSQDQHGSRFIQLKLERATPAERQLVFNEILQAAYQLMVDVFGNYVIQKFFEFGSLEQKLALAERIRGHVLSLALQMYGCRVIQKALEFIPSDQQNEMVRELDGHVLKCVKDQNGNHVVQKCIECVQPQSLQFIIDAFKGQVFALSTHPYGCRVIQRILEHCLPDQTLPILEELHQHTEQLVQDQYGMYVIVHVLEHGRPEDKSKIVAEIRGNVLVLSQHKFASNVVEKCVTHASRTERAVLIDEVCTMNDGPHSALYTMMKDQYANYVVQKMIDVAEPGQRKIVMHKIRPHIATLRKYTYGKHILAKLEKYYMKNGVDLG
The method, boiled down: (§1)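 The interaction score is the logarithmic change in variant frequency from input to selection. It uses log2, with a pseudocount of 1 for absent variants, and frequencies came from PCR-amplified, Illumina-sequenced repeat regions. The libraries were Pumilio-1 PUF domains randomized at the three base-contacting residues per repeat, co-expressed with matching RNA elements in strain YBZ-1 (LexA–MS2 coat fusion, HIS3 reporter). Plating lasted four days on SC-Leu (input) or SC-Leu-His + 0.5 mM 3-AT (selection).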

In another experiment the target is PUM1 PUF domain R3-IYR (Homo sapiens, UniProt Q14671 828-1176, C935I;R936Y;Q939R). The method, boiled down: as §1
A further experiment has as its target PUM1 PUF domain R8-PWT (Homo sapiens, UniProt Q14671 828-1176, N1122P;Y1123W;Q1126T). The gist of the method:
as §1

In a further experiment the target is PUM1 PUF domain R3-CRL (Homo sapiens, UniProt Q14671 828-1176, Q939L). The method, boiled down: as §1
Another experiment concerns the target PUM1 PUF domain R3-LFI (Homo sapiens, UniProt Q14671 828-1176, C935L;R936F;Q939I). The gist of the method:
as §1

The target in a further experiment is T2, PUM1 PUF domain R6-YWR (Homo sapiens, UniProt Q14671 828-1176, N1043Y;Y1044W;Q1047R).
T2 sequence: T1 sequence with M216Y, Y217W, V220R
The method, boiled down: as §1

The target of a further experiment is PUM1 PUF domain R1-GKK (Homo sapiens, UniProt Q14671 828-1176, S863G;R864K;Q867K). The gist of the method: as §1
Another experiment concerns the target PUM1 PUF domain R5-QMW (Homo sapiens, UniProt Q14671 828-1176, C1007Q;R1008M;Q1011W). The gist of the method: as §1
The target in another experiment is PUM1 PUF domain R1-RQS (Homo sapiens, UniProt Q14671 828-1176, S863R;R864Q;Q867S). The method, boiled down:
as §1

Another experiment addresses PUM1 PUF domain R3-IRG (Homo sapiens, UniProt Q14671 828-1176, C935I;Q939G). The method, boiled down:
as §1

Chain of PUM1 PUF domain R5-QMW (Q14671 828-1176 C1007Q/R1008M/Q1011W): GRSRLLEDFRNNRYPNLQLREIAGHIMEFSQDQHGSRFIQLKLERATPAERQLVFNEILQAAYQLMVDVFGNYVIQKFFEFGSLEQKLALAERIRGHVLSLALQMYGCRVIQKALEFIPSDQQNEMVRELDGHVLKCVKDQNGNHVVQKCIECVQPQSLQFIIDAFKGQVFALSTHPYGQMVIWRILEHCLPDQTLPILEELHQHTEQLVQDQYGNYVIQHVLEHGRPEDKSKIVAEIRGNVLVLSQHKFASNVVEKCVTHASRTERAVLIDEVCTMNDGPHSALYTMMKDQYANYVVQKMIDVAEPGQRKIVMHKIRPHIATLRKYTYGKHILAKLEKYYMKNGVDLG
Chain of PUM1 PUF domain R1-RQS (Q14671 828-1176 S863R/R864Q/Q867S): as the sequence (Q14671 828-1176 C1007Q/R1008M/Q1011W) above, with S36R, R37Q, Q40S, Q180C, M181R, W184Q counted along it

With “GGCUAGAACUAGUGGAUCCCCCGGCGCCCGGCGGCUCGAGCCCGGGUAAGUGUAAAUAGUCUGCAUGCCGCCGGGCGCCAUGCCUGCAGGUCGACUCUAGAAAACAUG”, the binding signal with PUM1 PUF domain R6-MYV was 2.31 log2 enrichment (interaction score); with PUM1 PUF domain R3-IYR, 4.02 log2 enrichment (interaction score); in the experiment with PUM1 PUF domain R8-PWT it was 1.25 log2 enrichment (interaction score); with PUM1 PUF domain R3-CRL it was 2.25 log2 enrichment (interaction score); with PUM1 PUF domain R3-LFI it was 3.78 log2 enrichment (interaction score); with PUM1 PUF domain R6-YWR it was 5.79 log2 enrichment (interaction score).
Turning to “GGCUAGAACUAGUGGAUCCCCCGGCGCCCGGCGGCUCGAGCCCGGGUAAGUGUAAAUGGUCUGCAUGCCGCCGGGCGCCAUGCCUGCAGGUCGACUCUAGAAAACAUG”, the binding signal with PUM1 PUF domain R1-GKK was 3.39 log2 enrichment (interaction score).
For the sequence “GGCUAGAACUAGUGGAUCCCCCGGCGCCCGGCGGCUCGAGCCCGGGUAAGCGUAAAUAGUCUGCAUGCCGCCGGGCGCCAUGCCUGCAGGUCGACUCUAGAAAACAUG”, the binding signal with PUM1 PUF domain R8-PWT was 3.16 log2 enrichment (interaction score).
With “GGCUAGAACUAGUGGAUCCCCCGGCGCCCGGCGGCUCGAGCCCGGGUAAGUGUGAAUAGUCUGCAUGCCGCCGGGCGCCAUGCCUGCAGGUCGACUCUAGAAAACAUG”, the binding signal in the experiment with PUM1 PUF domain R5-QMW was 2.85 log2 enrichment (interaction score).
As to “GGCUAGAACUAGUGGAUCCCCCGGCGCCCGGCGGCUCGAGCCCGGGUAAGUGUAAAUUGUCUGCAUGCCGCCGGGCGCCAUGCCUGCAGGUCGACUCUAGAAAACAUG”, the results for the binding signal with PUM1 PUF domain R1-RQS and in the experiment with PUM1 PUF domain R1-GKK were 3.04 log2 enrichment (interaction score) and 5.09 log2 enrichment (interaction score), respectively.
In the case of “GGCUAGAACUAGUGGAUCCCCCGGCGCCCGGCGGCUCGAGCCCGGGUAAGUGAAAAUAGUCUGCAUGCCGCCGGGCGCCAUGCCUGCAGGUCGACUCUAGAAAACAUG”, the binding signal with PUM1 PUF domain R6-YWR was 6.63 log2 enrichment (interaction score).
As to “GGCUAGAACUAGUGGAUCCCCCGGCGCCCGGCGGCUCGAGCCCGGGUAAGUGUUAAUAGUCUGCAUGCCGCCGGGCGCCAUGCCUGCAGGUCGACUCUAGAAAACAUG”, in the experiment with PUM1 PUF domain R5-QMW, the binding signal was 0.66 log2 enrichment (interaction score).
Consider “GGCUAGAACUAGUGGAUCCCCCGGCGCCCGGCGGCUCGAGCCCGGGUAAGUGUAAUUAGUCUGCAUGCCGCCGGGCGCCAUGCCUGCAGGUCGACUCUAGAAAACAUG”, for which the values for the binding signal in the experiment with PUM1 PUF domain R3-CRL and in the experiment with PUM1 PUF domain R3-IRG were 1.88 log2 enrichment (interaction score) and 0.44 log2 enrichment (interaction score), respectively.
On to “GGCUAGAACUAGUGGAUCCCCCGGCGCCCGGCGGCUCGAGCCCGGGUAAGUGUAAGUAGUCUGCAUGCCGCCGGGCGCCAUGCCUGCAGGUCGACUCUAGAAAACAUG”, for which the binding signal in the experiment with PUM1 PUF domain R3-IYR is 5.62 log2 enrichment (interaction score); with PUM1 PUF domain R3-CRL, 0.83 log2 enrichment (interaction score); in the experiment with PUM1 PUF domain R3-IRG it was 3.97 log2 enrichment (interaction score).
